Experimental data reported in PubChem BioAssay AID1117284 (Broad Institute, 2014).
Results with a measured potency or affinity are listed apart. Values without a mark were called inactive.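 How the source made its calls: active means viability signal drop whose fitted half-maximal concentration is at most twice the top valid dose; inconclusive means flat partial drop or unreliable curve fit; inactive means the rest.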

Assay: A549 cell cytotoxicity, dose response, CellTiter-Glo luminescence, dry powder, set 17 (AID 1117284)
Settings: A549 viability, CellTiter-Glo ATP luminescence, 72 h; series mostly up to 26 µM; activity change, negative = cytotoxic: at the top concentration
For `C[C@H]1CN([C@@H](C)CO)S(=O)(=O)c2ccc(Br)cc2O[C@H]1CN(C)Cc1ccc(-c2ccccc2)cc1`, the “activity change, negative = cytotoxic” value was 3.58%.
With `C[C@@H](O)C#Cc1ccc2c(c1)O[C@@H](CN(C)Cc1ccncc1)[C@@H](C)CN([C@@H](C)CO)S2(=O)=O` the “activity change, negative = cytotoxic” value was 24.1%.
For `C[C@@H](O)C#Cc1ccc2c(c1)O[C@@H](CN(C)S(=O)(=O)c1ccc(-c3ccccc3)cc1)[C@@H](C)CN([C@@H](C)CO)S2(=O)=O`, the “activity change, negative = cytotoxic” value was 15.3%.
With `C[C@H](CO)N1C[C@H](C)[C@H](CN(C)Cc2ccc(-c3ccccc3)cc2)Oc2cc(C#C[C@@H](C)O)ccc2S1(=O)=O` the “activity change, negative = cytotoxic” value was 16.2%.
With `C[C@@H](O)C#Cc1ccc2c(c1)O[C@@H](CN(C)C(=O)c1ccc(-c3ccccc3)cc1)[C@@H](C)CN([C@@H](C)CO)S2(=O)=O` the “activity change, negative = cytotoxic” value was 22.5%.
With `CNC[C@@H]1Oc2cc(Br)ccc2S(=O)(=O)N([C@@H](C)CO)C[C@@H]1C` the “activity change, negative = cytotoxic” value was 11.6%.
For `CO[C@H]1CN(C)C(=O)c2ccc(NC(=O)c3ccc(F)cc3)cc2OC[C@H](C)N(C(=O)c2ccc(F)cc2)C[C@@H]1C`, the “activity change, negative = cytotoxic” value was 18.3%.
With `C[C@@H](O)C#Cc1ccc2c(c1)O[C@@H](CN(C)Cc1cccnc1)[C@@H](C)CN([C@@H](C)CO)S2(=O)=O` the “activity change, negative = cytotoxic” value was 8.93%.
